TSG101-PTAP inh – blocks PTAP/TSG101 interaction to inhibit HIV-1 budding; Q99816; Fluorescence polarization, FITC-PTAP peptide / Tsg101 binding; Potency, µM (highest dose often 115 µM), without a hit: at the top dose activity change, negative = inhibition, usual class: inhibitors; 340,000 tested, under 10 active; active = well fitted inhibition curve with a large enough effect in the main read-out, with a control signal flat, not every such curve was filed as active; inconclusive = small, poorly fitted or top-dose-only effect, or effect the other way, or a change in a side signal; inactive = no such curve, though single readings can be large or run the other way; also: % of control where 0% means no effect
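Fluorescence anisotropy tracks displacement of a FITC-tagged PTAP peptide (50 nM) from the Tsg101 binding domain (10 uM), following a 20 min room-temperature incubation at pH 7.5.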
VDR inhibitor – inhibitors of human vitamin D receptor; P11473; VDR-SRC2-3 peptide fluorescence polarization, 2 h; Potency, µM, for the others: max response, negative = inhibition, actives largely listed as inhibitors; actives 0.93% (n = 400,000); AID 504847; also: % is scaled to controls: 0 for no effect and ±100 for the full control effect
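Inhibition of the VDR/SRC2-3 peptide interaction is quantified by fluorescence polarization. Compounds (23 nl, pintool) incubate with the reagents for 2 hours at ambient room temperature.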
PLK1 PBD inh – inhibitors of human PLK1 polo-box domain binding. actives 2.8% (n = 360,000). Plk1 PBD binding of FITC phosphopeptide, fluorescence polarization. Potency, µM, without a hit: max response, negative = inhibition, actives largely listed as inhibitors; also: series mostly up to about 57 µM; % is scaled to controls: 0 for no effect and ±100 for the full control effect; nearly all actives have a fitted effect of over 65% in size
GCN5L2 inh – inhibitors of human GCN5L2 histone acetyltransferase; Potency, µM (titrated, usually from 58.9 µM), inactives show at the highest dose activity change, negative = inhibition, hits mostly inhibitors; AID 504327; GCN5L2 HAT assay, ThioGlo1 CoA-SH fluorescence; Q92830; actives 0.21% (n = 390,000); also: % is scaled to controls: 0 for no effect and ±100 for the full control effect
Target sequence (Q92830 whole entry, looked up): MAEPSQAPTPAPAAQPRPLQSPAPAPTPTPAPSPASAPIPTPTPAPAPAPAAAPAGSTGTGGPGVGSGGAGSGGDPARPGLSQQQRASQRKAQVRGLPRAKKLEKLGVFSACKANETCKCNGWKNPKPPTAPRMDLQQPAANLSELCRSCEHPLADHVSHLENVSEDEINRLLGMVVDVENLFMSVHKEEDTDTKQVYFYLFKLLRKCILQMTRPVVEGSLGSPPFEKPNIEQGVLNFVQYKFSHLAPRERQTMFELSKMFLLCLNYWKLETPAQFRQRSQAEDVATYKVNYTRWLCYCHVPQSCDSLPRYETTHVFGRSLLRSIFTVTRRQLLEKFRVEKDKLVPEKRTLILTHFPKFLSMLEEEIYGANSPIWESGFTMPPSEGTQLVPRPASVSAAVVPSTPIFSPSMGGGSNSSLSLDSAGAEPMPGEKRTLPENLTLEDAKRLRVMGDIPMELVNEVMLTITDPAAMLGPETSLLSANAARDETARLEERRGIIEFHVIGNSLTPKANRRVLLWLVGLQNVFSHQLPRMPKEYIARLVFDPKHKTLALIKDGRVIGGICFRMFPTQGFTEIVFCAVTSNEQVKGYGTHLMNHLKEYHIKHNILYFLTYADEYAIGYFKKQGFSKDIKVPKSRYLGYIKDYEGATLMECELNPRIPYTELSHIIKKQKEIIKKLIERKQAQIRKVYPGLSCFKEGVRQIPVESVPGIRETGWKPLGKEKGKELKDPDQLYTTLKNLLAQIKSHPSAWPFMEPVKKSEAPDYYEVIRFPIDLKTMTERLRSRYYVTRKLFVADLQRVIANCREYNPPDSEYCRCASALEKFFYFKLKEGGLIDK
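Fluorescence readout, Ex340nm/Em540nm: ThioGlo1 (50uM final) reacts with free CoA thiol released as 20nM GCN5L2 acetylates H3(1-25) peptide (75uM) using acetyl-CoA (70uM). Compound and enzyme sat 15 min beforehand; 20 min room-temperature reaction.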
USP1 inh – inhibitors of human USP1/UAF1 deubiquitinase | O94782 | recombinant USP1/UAF1, Ub-Rhodamine cleavage fluorescence | Potency, µM (highest dose often 57.1 µM), inactives show at the highest dose activity change, negative = inhibition, usual class: inhibitors | actives 0.23% (n = 390,000) | AID 743255; also: % is scaled to controls: 0 for no effect and ±100 for the full control effect; nearly all actives have a fitted effect of over 60% in size
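In this screen, compounds sit with the deubiquitinase complex (1nM) for 15 min at room temperature before Ub-Rho is added at 150nM final. Fluorescence rise is then followed for 6 reads every 60 seconds.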
An asterisk follows results filed as active; ? = inconclusive; · = not tested or not shown; ! = a repeat was not active; [ ] = dose if it differs, or a comment. Hits are enriched below; roughly 3% of the tested compounds scored in any of these assays. Unless noted, calls follow the shape of the dose curve; as a rule, active = well fitted curve in the direction sought with a large enough effect; inconclusive = small, poorly fitted or top-dose-only effect, or another doubt; inactive = no such curve, though single readings can be large; an effect the other way counts as inactive or inconclusive. Potency is read from the fitted curve at half-maximal effect.

SMILES	TSG101-PTAP inh	VDR inhibitor	PLK1 PBD inh	GCN5L2 inh	USP1 inh
O=C(CN1C(=O)CCc2cc(Br)ccc21)Nc1ccc(OC(F)(F)F)cc1	·	0.2%	·	-4.7%	-16.6%
Cc1cc(C)cc(NC(=O)C(=S)NCc2ccccc2)c1	-0.5%	-2.3%	-10.6%	-14.0%	-26.6%
COc1cc(NC(=O)CSc2ncnc3sc4c(c23)CCC(C)C4)c(C(=O)O)cc1OC (stereo unspecified)	-4.5%	-10.3%	16.8µM*	-27.1%	-17.7%
CCCN1CCc2c(sc(NC(=S)NC(=O)c3ccccc3)c2C#N)C1	-3.1%	?	7.52µM*	-18.5%	-29.0%
CCc1ccc(NC(=O)Cn2c(=O)n(Cc3ccc4c(c3)OCO4)c(=O)c3oc4ccccc4c32)cc1	·	4.3%	·	-5.7%	-6.0%
COc1ccc(NC(=O)c2ccc(COc3ccccc3)o2)cc1	-8.3%	?	10.6µM*	?	-17.4%
CCC1=NN2C(=N)/C(=C/c3ccc(OS(=O)(=O)c4ccc(C)cc4)c(OC)c3)C(=O)N=C2S1	-2.3%	-11.5%	15µM*	-15.3%	-5.4%
O=C(O)CN1C(=O)/C(=C\c2cccc(OCc3ccccc3F)c2)SC1=S	-7.2%	?	29.9µM*	-24.5%	-18.0%
CCOC(=O)c1cc2c(=O)n3ccccc3nc2n(Cc2ccco2)c1=NC(=O)c1cccc(OC)c1	-2.1%	0.6%	-6.9%	-9.7%	31.8%
O=C(c1nn2c(C(F)(F)F)cc(-c3ccc(F)cc3)nc2c1Cl)N1CCOCC1	-0.4%	-3.8%	26.7µM*	-6.7%	4.7%
Cc1cc(C)nc(SSc2nc(C)cc(C)n2)n1	0.7%	7.08µM*	1.89µM*	?	-14.8%
N[C@@H](CSS(=O)(=O)O)C(=O)O	·	10µM*!	·	35.5µM*!	·
CCOC(=O)c1cnc2ccc(C)cc2c1NCCO	-1.3%	6.3%	-0.6%	-2.8%	-25.7%
Cc1nnc(SCC(=O)c2c(N)n(C)c(=O)n(C)c2=O)[nH]c1=O	-5.5%	-14.6%	23.8µM*	-3.0%	-2.1%
CC(=O)Nc1sc(N/N=C\c2ccc(O)cc2)nc1-c1cccs1	-3.8%	-22.9%	26.7µM*	-4.4%	1.0%
CCCN1C(=O)c2ccccc2NC1c1ccc(Cl)cc1 (stereo unspecified)	-2.6%	-2.2%	1.8%	-6.7%	-15.2%
O=C(O)CCCCC1CCSS1 (stereo unspecified)	-5.1%	3.5%	-21.3%	3.16µM*	-8.2%
O=C(CSc1ccccc1)N1CCCC(Nc2ccccc2)C1 (stereo unspecified)	-2.0%	20µM*	8.44µM*	2.5%	-29.0%
CCc1c(C)sc(NC(=O)c2cc(-c3cc(OC)ccc3OC)on2)c1C#N	0.1%	14.8%	-1.7%	14.9%	-12.6%
CCCCCN1C2=NCCN2c2ccccc21	-1.1%	-6.1%	23.8µM*	-7.5%	-22.7%
CCOC(=O)C1CCN(C(=O)Cc2cccs2)CC1	-13.3%	7.2%	29.9µM*	-13.1%	-4.0%
O=S(=O)(c1ccc(OC(F)(F)F)cc1)N1CCC(O)(c2cccc(C(F)(F)F)c2)CC1	2.0%	?	26.7µM*	-15.6%	-11.6%
CCOC(=O)c1ccc(NC(=O)C(Cc2ccccc2)NS(=O)(=O)c2ccc(Br)s2)cc1 (stereo unspecified)	·	-13.4%	·	-8.3%	-8.9%
C=CC[C@@H]1[C@H](O)CC[C@@]2(C)[C@H]1CC[C@@H]1[C@@H]2CC[C@]2(C)C([C@H](C)CCCC(C)C)CC[C@@H]12 (stereo partly specified)	·	0.3%	·	-15.3%	·
Cc1ccc(S(=O)(=O)/N=C2\C=C(Nc3ccc(O)cc3)C(=O)c3ccccc32)cc1	-7.4%	13.5%	-6.3%	-14.8%	11.2µM*
SMILES	TSG101-PTAP inh	VDR inhibitor	PLK1 PBD inh	GCN5L2 inh	USP1 inh
CCc1nc2ccccc2n1CC(=O)N1CCN(Cc2ccccc2)CC1	-1.3%	-0.4%	21.2µM*	3.1%	-6.0%
COc1ccc(-c2cn(-c3ccccc3)c(=S)[nH]2)cc1OC	-0.7%	0.1%	21.2µM*	2.4%	-3.1%
Cc1ccc(/C(N)=N/OC(=O)CSc2ccccc2)cc1	0.7%	-7.4%	-10.1%	-23.2%	-14.5%
CCc1ccccc1N(CC(=O)N/N=C/c1ccc(OC(=O)OC)c(OC)c1)S(C)(=O)=O	-6.4%	-12.2%	23.8µM*	?	-6.6%
CCCCCCCCCCCCOCCOCCOCCOCCO	·	-3.2%	·	-7.9%	·
CCOc1ccc(N2C(=O)N(Cc3c(F)cccc3Cl)c3ccccc3S2(=O)=O)cc1	·	22.1%	·	-9.5%	1.8%
CN(Cc1ccc(Cl)cc1)C(c1cc2ccccc2o1)c1nnnn1C(C)(C)C (stereo unspecified)	·	·	-2.4%	·	·
CNc1ccc(-c2nc3ccccc3s2)cc1	·	11.2µM*	·	-14.7%	·
Oc1cccc(C=Nc2cccc3ccccc23)c1O	-3.4%	28.2µM*	-11.4%	?	?
O=C(CCN1CCCC1Cc1ccccc1)c1ccc2c(c1)OCCO2 (stereo unspecified)	-12.0%	35.5µM*	21.2µM*	·	-16.8%
O=C(NCCc1ccccc1)c1nnc(CS(=O)(=O)c2ccccc2)o1	-2.0%	-4.4%	-13.9%	4.47µM*	-8.3%
Cc1cccc(N2CCN(C(=O)C(C)C)CC2)c1C	-0.5%	-6.0%	29.9µM*	-1.6%	-15.7%
CN(Cc1ccccc1)C(=O)c1cc2c(s1)-c1ccc(Cl)cc1SC2	·	-4.6%	·	-7.8%	-15.0%
COc1ccc(/C=N/NS(=O)(=O)c2ccc(F)cc2)cc1CN1CCSCC1	-1.0%	-11.3%	1.7%	-5.5%	-5.2%
CCc1ccc2c(c1)NC(c1cccnc1)=NC(c1ccc(C(C)(C)C)cc1)=N2	·	6.3%	·	0.8%	-19.3%
CN(C)c1ccc(C(c2nnnn2C(C)(C)C)N2CCc3ccccc3C2)cc1 (stereo unspecified)	·	·	·	-1.0%	·
CC(=O)Nc1ccc(SCC(=O)Nc2cc(C)on2)cc1	1.3%	-21.8%	23.8µM*	-12.8%	-22.3%
Cc1ccc(Cn2c(C)c(CNCC(C)c3ccccc3)c(C(=O)O)c2C)cc1 (stereo unspecified)	·	13.1%	·	0.9%	-2.8%
COc1ccc(C(=O)Nc2ccccc2C(=O)N2CCOCC2)cc1Br	0.0%	-8.4%	26.7µM*	-21.1%	-9.1%
O=C(Nc1ccccc1C(=O)NC(Cc1ccccc1)C(=O)NC1CCCCCC1)c1ccccc1 (stereo unspecified)	-1.8%	-9.3%	26.7µM*	3.8%	-17.0%
CN(C)S(=O)(=O)c1cccc(NC(=O)COC(=O)COc2ccc(Br)cc2)c1	-6.0%	-19.5%	26.7µM*	-9.4%	-17.2%
CNC(=O)COC(=O)c1cc(-c2ccco2)nc2ccccc12	1.9%	?	23.8µM*	-26.7%	-8.8%
O=C(NC1CCCCC1)Oc1cc2oc(=O)sc2cc1Br	1.0%	44.7µM*	2.12µM*	-3.8%	-4.8%
COc1ccc2[nH]c(S(=O)Cc3ncc(C)c(OC)c3C)nc2n1 (stereo unspecified)	·	44.7µM*	·	?	·
COc1ccc(NC(=O)CSc2nc3ccccc3c(=O)n2CCCN2CCCCC2)c(OC)c1	-11.6%	-6.5%	23.8µM*	-9.9%	-11.8%

Compound activity as filed in PubChem.
